# “And” between values parts separate entries of the source, which are not always exact repeats. Identical values can stand only once. Inconclusive results are not listed. Some compounds were tested as several samples or in several runs, with calls that do not always agree. The source made the active and inactive calls. Unless noted, calls follow the shape of the dose curve; as a rule, active = well fitted curve in the direction sought with a large enough effect; inconclusive = small, poorly fitted or top-dose-only effect, or another doubt; inactive = no such curve, though single readings can be large; an effect the other way counts as inactive or inconclusive.
# What was measured:
# [1] = target: T1, Hexokinase-4 (Homo sapiens) + Glucokinase regulatory protein (Homo sapiens) (UniProt P35557+Q14397); assay: qHTS assay for inhibitors of recombinant human GCK-GKRP interaction: ADP-Glo assay (AID 743206);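 also: plate controls were DMSO plus enzyme for no effect and no enzyme for full effect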
# T1 sequence (P35557 whole entry, looked up): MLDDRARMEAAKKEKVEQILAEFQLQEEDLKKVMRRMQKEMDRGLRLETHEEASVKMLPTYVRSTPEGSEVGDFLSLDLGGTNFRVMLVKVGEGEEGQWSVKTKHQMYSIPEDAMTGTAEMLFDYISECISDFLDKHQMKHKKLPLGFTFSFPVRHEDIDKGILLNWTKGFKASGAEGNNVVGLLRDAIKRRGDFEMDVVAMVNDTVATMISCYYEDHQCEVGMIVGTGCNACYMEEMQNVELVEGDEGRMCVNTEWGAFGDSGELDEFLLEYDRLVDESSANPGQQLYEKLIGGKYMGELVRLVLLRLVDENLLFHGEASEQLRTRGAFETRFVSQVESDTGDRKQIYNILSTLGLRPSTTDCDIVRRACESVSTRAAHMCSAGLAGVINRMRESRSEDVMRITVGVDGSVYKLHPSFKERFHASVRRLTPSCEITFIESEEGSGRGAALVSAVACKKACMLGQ
# T1 sequence (Q14397 whole entry, looked up): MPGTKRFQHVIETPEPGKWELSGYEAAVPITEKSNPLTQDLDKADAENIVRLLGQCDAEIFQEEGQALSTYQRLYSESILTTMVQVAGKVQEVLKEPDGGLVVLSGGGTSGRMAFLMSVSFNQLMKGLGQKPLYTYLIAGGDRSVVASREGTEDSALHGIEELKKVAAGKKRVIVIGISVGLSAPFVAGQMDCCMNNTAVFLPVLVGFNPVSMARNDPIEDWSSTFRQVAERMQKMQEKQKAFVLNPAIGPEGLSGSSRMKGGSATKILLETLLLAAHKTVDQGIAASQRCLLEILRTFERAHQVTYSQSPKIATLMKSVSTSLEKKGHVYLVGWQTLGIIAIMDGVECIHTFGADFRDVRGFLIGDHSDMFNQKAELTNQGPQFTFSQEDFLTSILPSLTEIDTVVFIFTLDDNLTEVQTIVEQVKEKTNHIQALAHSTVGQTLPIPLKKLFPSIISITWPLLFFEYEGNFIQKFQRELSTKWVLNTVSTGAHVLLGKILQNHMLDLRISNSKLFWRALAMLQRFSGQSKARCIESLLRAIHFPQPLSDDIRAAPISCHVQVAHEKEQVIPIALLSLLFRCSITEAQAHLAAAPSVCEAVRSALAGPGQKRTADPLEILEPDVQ
# Procedure, shortened: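 Pin-transferred compounds meet a 15 nM GST-GCK/15 nM FLAG-GKRP/2 uM S6P mix (dispense concentrations). ATP is then added to 0.4 mM final with 5 mM glucose, and the reaction runs 60 min at room temperature. ADP is quantified luminescently.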
# [2] = target: T1, Hexokinase-4 (Homo sapiens) + Glucokinase regulatory protein (Homo sapiens); assay: qHTS assay for inhibitors of recombinant human GCK-GKRP interaction: HTRF assay (AID 743207);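 also: 0% = DMSO with GCK present and -100% = DMSO wells lacking GCK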
# Procedure, shortened: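 HTRF read-out (ex 320 nm; 615/665 nm emission) after 60 min RT equilibration of 5 nM GST-GCK, 5 nM FLAG-GKRP, 2 uM S6P, compound and anti-FLAG/anti-GST detection antibodies; signal normalized between DMSO wells with and without GCK.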
# [3] = qHTS Assay for Identifying Gametocytocidal Compounds (AID 743244); also: potency is read from the fitted curve at half-maximal effect;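 as to max response: % is scaled to controls: 0 for no effect and ±100 for the full control effect; actives lower the fluorescent signal which means gametocytes are killed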; conditions: P. falciparum 3D7 stage III-V gametocytes, alamarBlue, 72 h; max response: stronger effect = lower value
# Procedure, shortened: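 P. falciparum 3D7 stage III–V gametocytes (20,000 cells/well) were exposed to compounds for 72 h at 37 °C, 5% CO2. AlamarBlue was then added for 24 h; decreased resorufin fluorescence (Ex 525/Em 598 nm) indicated loss of viability.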
# [4] = qHTS assay for cell viability of HEK293 cells (AID 743288); conditions: ATP luminescence (CellTiter-Glo), 18 h; max response: stronger effect = lower value; also: % is scaled to controls: 0 for no effect and ±100 for the full control effect; nearly all actives have a fitted effect of over 50% in size
# Procedure, shortened: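 ATP luminescence (CellTiter-Glo) reports metabolically competent cell number after parental HEK293 cells, 2,000/well, were treated with DMSO-dissolved compounds for 18 h at 37 C; reagent incubation 30 min, room temperature.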
# [5] = qHTS assay for cell viability of the p53RE-bla HCT-116 cell line (AID 743292); also: % is scaled to controls: 0 for no effect and ±100 for the full control effect; nearly all actives have a fitted effect of over 55% in size
# Procedure, shortened: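 Viability of compound-treated p53RE-bla HCT-116 cells is taken from ATP-dependent luciferase luminescence. Treatment lasts 16 h at 37 C after a 5 h settling period; detection follows 30 min at room temperature.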
# [6] = qHTS profiling of the MIPE4 collection as inhibitors of Plasmodium falciparum (3D7) proliferation (AID 743344; call rule not given here;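 also: scaled between DMSO vehicle wells and 0.29 µM artemisinin as full inhibition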); conditions: P. falciparum 3D7 in erythrocytes, SYBR Green DNA fluorescence, 72 h; at 28.5 µM (top of the series) unless noted
# Procedure, shortened: (§1)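 Parasite DNA was quantified by SYBR Green I fluorescence (ex 485, em 535 nm) after overnight lysis in saponin/Triton buffer at room temperature. Cultures at 0.3% parasitemia and 2.5% hematocrit were first exposed to compound for 72 h at 37 C; signals were normalised to artemisinin (0.29 uM) and vehicle wells.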
# [7] = qHTS profiling of the MIPE4 collection as inhibitors of Plasmodium falciparum (DD2) proliferation (AID 743345; call rule not given here); conditions: P. falciparum Dd2 in erythrocytes, SYBR Green DNA, 72 h; at 28.5 µM (top of the series) unless noted
# Procedure, shortened: as §1
# [8] = qHTS profiling of the MIPE4 collection as inhibitors of Plasmodium falciparum (DD2) proliferation (Rep 2) (AID 743346; call rule not given here); conditions: P. falciparum Dd2 in erythrocytes, SYBR Green DNA, 72 h; at 28.5 µM (top of the series) unless noted
# Procedure, shortened: as §1
# [9] = qHTS profiling of the MIPE4 collection as inhibitors of Plasmodium falciparum (HB3) proliferation (AID 743347; call rule not given here;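 also: plate controls were DMSO vehicle wells for no effect and artemisinin wells for full effect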); conditions: P. falciparum HB3 in erythrocytes, SYBR Green DNA, 72 h; at 28.5 µM (top of the series) unless noted
# Procedure, shortened: as §1
# [10] = High-throughput drug toxicity screening in the BPDCN cell line Gen2.2 (AID 1224824; call rule not given here;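 also: cells exposed to compounds for 48 h before reading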); conditions: Gen2.2 BPDCN cells; at 45.8 µM (top of the series) unless noted
# Procedure, shortened: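 CellTiter-Glo luminescence after 48 h compound exposure of Gen2.2 cells; percent activity set with DMSO as 100% and bortezomib (9.2 uM final) as 0%. Cells seeded at 500 per well, RPMI + 10% FBS, 37 °C.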
# [11] = High-throughput drug toxicity screening in the BPDCN cell line Cal-1 (AID 1224825; call rule not given here); conditions: Cal-1 BPDCN cell viability, qHTS; at 45.8 µM (top of the series) unless noted
# Procedure, shortened: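 CellTiter-Glo luminescence after 48 h compound exposure; percent activity scaled with DMSO as 100% and bortezomib (9.2 uM final) as 0%. Cal-1 cells seeded at 500/well in RPMI, 10% FBS, no phenol red.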
# [12] = qHTS assay for measurement of the activity of small molecule inhibitors on Zika virus induced Caspase-3 activity in human iPSC derived neural progenitor cells (hNPCs) (AID 1224857); also: nearly all actives have a fitted effect of over 65% in size; also: potency is read from the fitted curve at half-maximal effect
# Procedure, shortened: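 hNPCs seeded 350 cells/well, cultured 16–20 h; compounds added 1 h before ZIKV (2 FFU/cell), 37 C 6 h. Caspase-Glo 3/7 luminescence after 30 min RT; % inhibition from induction scaled to uninfected (0%) and infected (100%) wells.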
# [13] = qHTS assay for measurement of the activity of small molecule inhibitors on Zika virus induced Caspase-3 activity in human astrocytoma cells (AID 1224859);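 also: plate controls were ZIKV-infected untreated cells for no effect and uninfected cells for full effect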
# Procedure, shortened: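 Luminescence read-out (Caspase-Glo 3/7, 30 min RT) of caspase activity in SNB-19 cells infected 6 h with ZIKV, 2 FFU/cell, after 1 h compound pretreatment; % inhibition from induction normalised to uninfected (0%) and infected (100%) wells.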
# [14] = qHTS Screen of the MIPE 4.0 Collection Against Ewings Sarcoma (TC71) (AID 1259253); also: nearly all actives have a fitted effect of over 40% in size; also: potency is read from the fitted curve at half-maximal effect
# Procedure, shortened: (§2)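 Log-phase cells in RPMI with 5% FBS attached for 4 h, then received compounds as a titration for 48 h at 37C, 5% CO2. Viability was read by CellTiter-Glo luminescence and normalized to DMSO and no-cell wells.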
# [15] = qHTS Screen of the MIPE 4.0 Collection Against Ewings Sarcoma (EW8) (AID 1259255); also: nearly all actives have a fitted effect of over 35% in size; also: potency is read from the fitted curve at half-maximal effect;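 as to viability: 100% = DMSO-treated cells and 0% = medium-only wells without cells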
# Procedure, shortened: as §2
# [16] = qHTS Screen of the MIPE 4.0 Collection Against Ewings Sarcoma (TC32) (AID 1259256); also: nearly all actives have a fitted effect of over 45% in size; also: potency is read from the fitted curve at half-maximal effect
# Procedure, shortened: as §2
# [17] = qHTS Screen of the MIPE 4.0 Collection Against Ewings Sarcoma (RDES) (AID 1259252); also: nearly all actives have a fitted effect of over 35% in size; also: potency is read from the fitted curve at half-maximal effect
# Procedure, shortened: as §2
SMILES,Potency [1],Potency [2],max response [3],max response [4],Potency [5],"parasite growth, % of DMSO control [6]","parasite growth remaining, % of DMSO control (lower = more inhibition) [7]","parasite growth, % of control (lower = inhibition) [8]","growth, % of control [9]","cell viability, % of control (lower = more cytotoxic) [10] [%]",viability (% of control) [11] [%],Potency [12],Potency [13],Potency [14],Potency [15],Potency [16],Potency [17],Potency [3]
Cn1cnc2c1c(=O)[nH]c(=O)n2C,inactive,inactive,-9.46% (inactive) and -3.09% (inactive),-4% (inactive),inactive,8.09%,7%,25.4%,9%,12.2,13.2,inactive,inactive,23.5 µM (active),23.5 µM (active),23.5 µM (active),–,–
CN1C2CCC1CC(OC(=O)C(CO)c1ccccc1)C2 (stereo not given),inactive,inactive,–,–,–,–,–,–,–,172,113,inactive,inactive,–,–,–,–,–
Cn1c(=O)c2[nH]cnc2n(C)c1=O,inactive,inactive,2.17% (inactive) and 13.8% (inactive),2.06% (inactive),inactive,–,102%,–,–,123,96.4,inactive,inactive,inactive,–,–,–,–
COc1ccc2[nH]cc(CCNC(C)=O)c2c1,inactive,inactive,6.15% (inactive) and 3.87% (inactive),-9.99% (inactive) and -9.18% (inactive) and -3.1% (inactive),inactive,89.5% and 101%,107% and 104%,89.3% and 83%,79.2% and 70.9%,132,65.3,inactive,–,1.05 µM (active),2.96 µM (active),3.32 µM (active),1.18 µM (active),–
CCCNCC(O)COc1ccccc1C(=O)CCc1ccccc1 (stereo not given),inactive,inactive,–,–,–,5.54%,6.97%,15.6%,6.85%,6.23,1.7,inactive,inactive,14.8 µM (active),20.9 µM (active),–,–,3.16 µM (active) and 1.78 µM (active)
CC(C)NCC(O)c1ccc(O)c(O)c1 (stereo not given),inactive,inactive,-2.95% (inactive),0.858% (inactive) and -11.4% (inactive),inactive,10.6%,91.4%,9.11%,9.05%,46.4,16,inactive,inactive,5.9 µM (active),20.9 µM (active),–,–,–
NC(CO)C(=O)NNCc1ccc(O)c(O)c1O (stereo not given),inactive,inactive,0.751% (inactive),–,–,84.1%,125%,89.1%,99.5%,86.9,79.5,inactive and 7.43 µM (active),inactive,–,–,26.4 µM (active),–,–
COc1cc2c(c(OC)c1OC)-c1ccc(OC)c(=O)cc1[C@@H](NC(C)=O)CC2,inactive,inactive,-10.9% (inactive) and -1.99% (inactive),-13.3% (inactive) and -14.4% (inactive) and -4% (inactive),inactive,–,–,–,–,10.1,11.2,inactive,–,inactive,inactive,inactive,inactive,–
CC(C)C(=O)Nc1ccc([N+](=O)[O-])c(C(F)(F)F)c1,inactive,inactive,-7.87% (inactive) and -5.86% (inactive),-5.73% (inactive) and -15.5% (inactive),inactive,–,–,–,–,58,5.71,inactive,–,10.5 µM (active),13.2 µM (active),13.2 µM (active),7.43 µM (active),–
COc1ccccc1N1CCN(CC(O)COc2cccc3ccccc23)CC1 (stereo not given),inactive,inactive,7.63% (inactive) and 7.03% (inactive),–,–,64.9%,–,65.8%,74.7%,156,112,inactive,inactive,16.6 µM (active),inactive,–,–,–
NCCCCCC(=O)O,inactive,inactive,-0.169% (inactive) and -6.11% (inactive),–,–,417%,–,118%,708%,140,130,inactive,–,–,inactive,–,–,–

# Source: PubChem BioAssay (NCATS)
